# Source: PubChem BioAssay (NCATS)
# Several values for one entry are separate records, joined by “and”; a condition that tells them apart may be missing. Equal entries are not always repeated. Results filed as inconclusive are left out. Unmarked numbers belong to inactive results. Activity calls are given as the source filed them. Calls come from the whole dose curve; as a rule, active = well fitted curve in the direction sought with a large enough effect; inconclusive = small, poorly fitted or top-dose-only effect, or another doubt; inactive = no such curve, though single readings can be large; an effect the other way counts as inactive or inconclusive.
# Legend:
# HEK293 = assay: Cytotoxic Profiling of Annotated Libraries Using Quantitative High-Throughput Screening (AID 1296008); details: Five cell lines viability, CellTiter-Glo ATP luminescence, 48-72 h; max response: active compounds read low; note: nearly all actives have a fitted effect of over 60% in size
# Summary of the method: (§1)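 Cytotoxicity was measured as CellTiter-Glo ATP luminescence, read after 10 min at room temperature. Compound treatment of the cells lasted 48 or 72 hr at 37 degrees Celsius in a qHTS format.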
# HaCat = assay: as above; details: Five cell lines viability, CellTiter-Glo ATP luminescence, 48-72 h; max response: active compounds read low
# Summary of the method: as §1
# NIH3T3 = assay: as above; details: Five cell lines viability, CellTiter-Glo ATP luminescence, 48-72 h; max response: active compounds read low
# Summary of the method: as §1
# MKL-2 = assay: qHTS assay to identify novel small-molecules to repurpose for Merkel cell carcinoma treatment (AID 1296009); details: MCC and control cell lines, CellTiter-Glo viability, 72 h; series mostly up to 46 µM; note: nearly all actives have a fitted effect of over 60% in size
# Summary of the method: (§2)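 72 hr, 37 degree celsius; NPC 8-pt / MIPE 11-pt dose response; compound pinned in DMSO; CellTiter-Glo, 10 min RT, luminescence; normalized to no-cell and DMSO controls.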
# UISO = assay: as above; details: MCC and control cell lines, CellTiter-Glo viability, 72 h; series mostly up to 46 µM
# Summary of the method: as §2
# C33A = assay: Primary qHTS to identify gynecologic anti-cancer compounds using libraries of approved drugs and bioactive compounds (AID 1345084); details: Gynecologic cancer cell panel viability, ATPlite luminescence, 48 h; series mostly up to 57.5 µM; note: nearly all actives have a fitted effect of over 55% in size
# Summary of the method: (§3)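 Cell viability after 48 h drug treatment, ATPlite luminescence readout; five doses.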
# Es-2 = assay: as above; details: Gynecologic cancer cell panel viability, ATPlite luminescence, 48 h; series mostly up to 57.5 µM
# Summary of the method: as §3
# Hek293T = assay: as above; details: Gynecologic cancer cell panel viability, ATPlite luminescence, 48 h, control line for the selectivity index; series mostly up to 57.5 µM
# Summary of the method: as §3
# JEG-3 = assay: as above; details: Gynecologic cancer cell panel viability, ATPlite luminescence, 48 h; series mostly up to 57.5 µM
# Summary of the method: as §3
# KB-3-1 = assay: Cytotoxic Profiling of Annotated Libraries Using Quantitative High-Throughput Screening (AID 1296008); details: Five cell lines viability, CellTiter-Glo ATP luminescence, 48-72 h; max response: active compounds read low; note: nearly all actives have a fitted effect of over 60% in size
# Summary of the method: as §1
# MCC-26 = assay: qHTS assay to identify novel small-molecules to repurpose for Merkel cell carcinoma treatment (AID 1296009); details: MCC and control cell lines, CellTiter-Glo viability, 72 h; series mostly up to 46 µM; note: nearly all actives have a fitted effect of over 60% in size
# Summary of the method: as §2
# WaGa = assay: as above; details: MCC and control cell lines, CellTiter-Glo viability, 72 h; series mostly up to 46 µM
# Summary of the method: as §2
# MCC-13 = assay: as above; details: MCC and control cell lines, CellTiter-Glo viability, 72 h; series mostly up to 46 µM
# Summary of the method: as §2
# HeLa = assay: Primary qHTS to identify gynecologic anti-cancer compounds using libraries of approved drugs and bioactive compounds (AID 1345084); details: Gynecologic cancer cell panel viability, ATPlite luminescence, 48 h; series mostly up to 57.5 µM; note: nearly all actives have a fitted effect of over 55% in size
# Summary of the method: as §3
# MKL-1 = assay: qHTS assay to identify novel small-molecules to repurpose for Merkel cell carcinoma treatment (AID 1296009); details: MCC and control cell lines, CellTiter-Glo viability, 72 h; series mostly up to 46 µM; note: nearly all actives have a fitted effect of over 60% in size
# Summary of the method: as §2
# CASKI = assay: Primary qHTS to identify gynecologic anti-cancer compounds using libraries of approved drugs and bioactive compounds (AID 1345084); details: Gynecologic cancer cell panel viability, ATPlite luminescence, 48 h; series mostly up to 57.5 µM; note: nearly all actives have a fitted effect of over 55% in size
# Summary of the method: as §3
# % is set by controls: 0 for no effect and ±100 for the full control effect; potency is the fitted concentration of half-maximal effect.
smiles,measurement,setting,value
COc1cc(C)c(Sc2cnc(NC(=O)c3ccc(CNC(C)C(C)C)cc3)s2)cc1C(=O)N1CCN(C(C)=O)CC1 (stereo not drawn),Potency,HEK293,14.8 µM (active) and 11.6 µM (active)
same,Potency,HaCat,5.9 µM (active)
same,Potency,NIH3T3,13.2 µM (active) and 13 µM (active)
same,Potency,MKL-2,inactive
same,Potency,UISO,18.7 µM (active)
same,Potency,C33A,inactive
same,Potency,Es-2,inactive
same,Potency,Hek293T,inactive
same,Potency,JEG-3,inactive
Cc1cc(Nc2cc(NC(=O)c3c(Cl)cccc3Cl)ccn2)nc(N)n1,Potency,HEK293,0.935 µM (active)
same,Potency,KB-3-1,0.418 µM (active)
same,Potency,NIH3T3,3.72 µM (active)
same,Potency,MCC-26,26.4 µM (active)
same,Potency,UISO,1.18 µM (active)
same,Potency,WaGa,2.35 µM (active)
CN1CCC(CNc2ccc3ncc(-c4cccc(OC(F)(F)F)c4)n3n2)CC1,Potency,HEK293,23.5 µM (active)
same,Potency,HaCat,13.2 µM (active) and 16.4 µM (active)
same,Potency,KB-3-1,20.9 µM (active)
same,Potency,MCC-13,inactive
same,Potency,MCC-26,inactive
same,Potency,MKL-2,inactive
same,Potency,WaGa,inactive
same,Potency,C33A,inactive
same,Potency,Es-2,inactive
same,Potency,HeLa,inactive
same,Potency,Hek293T,inactive
same,Potency,JEG-3,inactive
O=C(Nc1nc2cccc(-c3ccc(CN4CCS(=O)(=O)CC4)cc3)n2n1)C1CC1,Potency,HEK293,10.5 µM (active) and 10.3 µM (active)
same,Potency,KB-3-1,8.33 µM (active)
same,max response,NIH3T3,-23.2%
same,Potency,MCC-13,inactive
c1cc(-c2cnn3cc(-c4ccc(OCCN5CCCCC5)cc4)cnc23)ccn1,Potency,HEK293,3.32 µM (active)
same,Potency,KB-3-1,3.72 µM (active)
same,Potency,NIH3T3,0.372 µM (active)
same,Potency,MCC-13,16.6 µM (active)
same,Potency,MKL-1,11.8 µM (active)
same,Potency,UISO,5.9 µM (active)
same,Potency,WaGa,13.2 µM (active)
CN(C)CCCN=c1c2ccccc2n(C)c2[nH]c(=O)n(C)c(=O)c12,Potency,HEK293,5.26 µM (active)
same,Potency,HaCat,18.7 µM (active)
same,Potency,NIH3T3,23.5 µM (active)
same,Potency,MKL-1,10.5 µM (active)
same,Potency,MKL-2,14.8 µM (active)
same,Potency,UISO,20.9 µM (active)
same,Potency,WaGa,7.43 µM (active)
O=C(O)c1ccc2cc(-c3ccc(O)c(C45CC6CC(CC(C6)C4)C5)c3)ccc2c1,Potency,HEK293,1.87 µM (active)
same,max response,KB-3-1,7.83%
same,Potency,NIH3T3,1.66 µM (active)
same,Potency,MCC-13,2.64 µM (active)
same,Potency,MCC-26,2.96 µM (active)
same,Potency,MKL-1,2.35 µM (active)
same,Potency,UISO,1.18 µM (active)
same,Potency,WaGa,2.35 µM (active)
Nc1ccccc1NC(=O)c1ccc(CNc2nccc(-c3cccnc3)n2)cc1,Potency,HEK293,1.64 µM (active)
same,Potency,HaCat,3.72 µM (active)
same,Potency,KB-3-1,1.87 µM (active) and 2.06 µM (active)
same,Potency,MCC-13,5.26 µM (active)
same,Potency,MKL-1,2.35 µM (active)
same,Potency,MKL-2,1.48 µM (active)
same,Potency,UISO,2.35 µM (active)
same,Potency,WaGa,0.418 µM (active)
same,Potency,C33A,6.31 µM (active)
same,Potency,CASKI,8.91 µM (active)
same,Potency,Es-2,4.47 µM (active)
same,Potency,HeLa,0.891 µM (active)
same,Potency,JEG-3,3.55 µM (active)
C[C@@H](Oc1cc(-n2cnc3ccc(CN4CCN(C)CC4)cc32)sc1C(N)=O)c1ccccc1C(F)(F)F,Potency,HEK293,0.0332 µM (active)
same,Potency,KB-3-1,0.0118 µM (active)
same,Potency,NIH3T3,0.662 µM (active)
same,Potency,MKL-1,0.0296 µM (active)
COc1cc(C(=O)N2CCC(N3CCN(C)CC3)CC2)ccc1Nc1ncc2c(n1)N(C)c1ccccc1C(=O)N2C,Potency,HEK293,11.8 µM (active) and 9.2 µM (active)
same,Potency,KB-3-1,14.8 µM (active) and 16.4 µM (active)
same,Potency,NIH3T3,13 µM (active)
same,Potency,MCC-13,inactive
same,Potency,MKL-2,2.35 µM (active)
same,Potency,WaGa,16.6 µM (active)
same,Potency,C33A,inactive
same,Potency,Es-2,inactive
same,Potency,Hek293T,inactive
same,Potency,JEG-3,inactive
CC1(C)OC2=C(C(=O)c3ccccc3C2=O)[C@H](NCc2ccccc2)[C@H]1O,Potency,HEK293,8.33 µM (active)
same,Potency,KB-3-1,9.35 µM (active)
same,Potency,NIH3T3,11.8 µM (active)
same,Potency,MCC-13,10.5 µM (active)
same,Potency,MKL-1,3.32 µM (active)
CN(c1ncccc1CNc1nc(Nc2ccc3c(c2)CC(=O)N3)ncc1C(F)(F)F)S(C)(=O)=O,Potency,HEK293,3.72 µM (active)
same,Potency,HaCat,16.6 µM (active)
same,Potency,KB-3-1,7.43 µM (active)
same,Potency,MKL-1,9.35 µM (active)
same,Potency,UISO,11.8 µM (active)
same,Potency,WaGa,8.33 µM (active)
C[C@@]12O[C@@H](C[C@]1(O)CO)n1c3ccccc3c3c4c(c5c6ccccc6n2c5c31)CNC4=O,Potency,HEK293,4.18 µM (active)
same,Potency,KB-3-1,0.372 µM (active)
same,Potency,NIH3T3,1.87 µM (active)
same,Potency,MCC-26,18.7 µM (active)
same,Potency,MKL-1,1.48 µM (active)
same,Potency,MKL-2,0.0526 µM (active)
same,Potency,UISO,1.66 µM (active)
same,Potency,WaGa,0.833 µM (active)
CC(C)=CCCC(C)=CCCC(C)=CCSc1ccccc1C(=O)O,Potency,HEK293,1.66 µM (active)
same,Potency,KB-3-1,4.69 µM (active)
same,Potency,NIH3T3,14.8 µM (active)
C=CC(=O)Nc1cc2c(Nc3ccc(F)c(Cl)c3)ncnc2cc1C#CC(C)(C)N1CCN(C)CC1,Potency,HEK293,2.96 µM (active)
same,Potency,HaCat,2.09 µM (active)
same,Potency,MCC-13,11.8 µM (active)
same,Potency,MCC-26,10.5 µM (active)
same,Potency,MKL-1,6.62 µM (active)
same,Potency,UISO,7.43 µM (active)
same,Potency,WaGa,5.26 µM (active)
COC(=O)[C@]12CCC(C)(C)C[C@@H]1[C@@H]1C(=O)C=C3[C@@]4(C)C=C(C#N)C(=O)C(C)(C)[C@@H]4CC[C@@]3(C)[C@]1(C)CC2,Potency,HEK293,2.96 µM (active)
same,Potency,HaCat,4.18 µM (active)
same,Potency,KB-3-1,1.18 µM (active)
same,Potency,MCC-26,inactive
same,Potency,MKL-1,inactive
Cc1cnc(Nc2ccc(F)cc2Cl)nc1-c1c[nH]c(C(=O)N[C@H](CO)c2cccc(Cl)c2)c1,max response,HEK293,-111%
same,max response,HaCat,-129%
same,Potency,NIH3T3,10.5 µM (active)
same,Potency,MKL-2,14.8 µM (active)
same,Potency,UISO,2.64 µM (active)
same,Potency,CASKI,25.1 µM (active)
same,Potency,Es-2,20 µM (active)
same,Potency,HeLa,31.6 µM (active)
same,Potency,JEG-3,inactive
